In PubChem BioAssay AID1159580 (chemical genetic matrix, 2015):
Hit rate of the full screen: of about 5,500 compounds, about 2,000 (36%) were called active. Inconclusive results (about 18%) are left out. Cut-off read from the data, not from the text of the source: active = normalized growth mostly below about 0.91 (no sharp cut-off); inconclusive = no clear call, values can overlap the other calls; inactive = mostly above about 0.92. The list shows a part of the results.

Test: chemical genetic growth profiling, strain panel (AID 1159580);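 note: tested at 20 µM; growth read once vehicle control cultures reached saturation at 30 °C; 1 = growth at the plate median or of vehicle wells; lower values mean less growth of the strain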
Settings: growth OD

Measured: normalized growth

CC/C(=C(/CC)c1ccc(O)cc1)c1ccc(O)cc1
inactive: S. cerevisiae deletion strains, locus YKL009W, strain mrt4, stronger effect = lower value 0.916 | S. cerevisiae deletion strains, locus YKL068W, stronger effect = lower value 1.01 | S. cerevisiae deletion strains, locus YKL085W, strain MDH1 (second series), stronger effect = lower value 0.973 | S. cerevisiae deletion strains, locus YKL085W, strain MDH1, stronger effect = lower value 0.973 | S. cerevisiae deletion strains, locus YKL160W, strain elf1, stronger effect = lower value 0.955 | S. cerevisiae deletion strains, locus YKL190W, strain CNB1, stronger effect = lower value 1 | S. cerevisiae deletion strains, locus YKR001C, strain vps1, stronger effect = lower value 0.987 | S. cerevisiae deletion strains, locus YKR026C, strain gcn3, stronger effect = lower value 1.02 | S. cerevisiae deletion strains, locus YKR091W, strain srl3, stronger effect = lower value 1.01 | S. cerevisiae deletion strains, locus YLL001W, strain dnm1, stronger effect = lower value 1 | S. cerevisiae deletion strains, locus YLL026W, stronger effect = lower value 1 | S. cerevisiae deletion strains, locus YLL041C, strain sdh2, stronger effect = lower value 1.02 | S. cerevisiae deletion strains, locus YLR027C, strain aat2, stronger effect = lower value 1.01 | S. cerevisiae deletion strains, locus YLR058C, strain SHM2, stronger effect = lower value 0.943 | S. cerevisiae deletion strains, locus YLR102C, strain apc9, stronger effect = lower value 1.01 | S. cerevisiae deletion strains, locus YLR113W, strain HOG1, stronger effect = lower value 0.963 | S. cerevisiae deletion strains, locus YLR221C, strain rsa3, stronger effect = lower value 0.956 | S. cerevisiae deletion strains, locus YLR258W, strain gsy2, stronger effect = lower value 0.963 | S. cerevisiae deletion strains, locus YLR268W, strain sec22, stronger effect = lower value 0.945 | S. cerevisiae deletion strains, locus YLR330W, strain CHS5, stronger effect = lower value 0.981 | S. cerevisiae deletion strains, locus YLR342W, strain FKS1 (second series), stronger effect = lower value 0.89 | S. cerevisiae deletion strains, locus YLR342W, strain FKS1, stronger effect = lower value 1.01 | S. cerevisiae deletion strains, locus YLR357W, strain rsc2, stronger effect = lower value 1.14 | S. cerevisiae deletion strains, locus YLR370C, strain arc18, stronger effect = lower value 1.01 | S. cerevisiae deletion strains, locus YLR371W, strain rom2, stronger effect = lower value 1.02 | S. cerevisiae deletion strains, locus YLR384C, strain iki3, stronger effect = lower value 1.02 | S. cerevisiae deletion strains, locus YLR418C, strain cdc73, stronger effect = lower value 0.956 | S. cerevisiae deletion strains, locus YML016C, strain PPZ1, stronger effect = lower value 1.01 | S. cerevisiae deletion strains, locus YML032C, strain rad52, stronger effect = lower value 0.914 | S. cerevisiae deletion strains, locus YML120C, strain ndi1, stronger effect = lower value 1.01 | S. cerevisiae deletion strains, locus YML124C, strain tub3, stronger effect = lower value 1.01 | S. cerevisiae deletion strains, locus YMR058W, strain fet3, stronger effect = lower value 0.974 | S. cerevisiae deletion strains, locus YMR078C, strain ctf18, stronger effect = lower value 1 | S. cerevisiae deletion strains, locus YMR125W, strain sto1, stronger effect = lower value 1.09 | S. cerevisiae deletion strains, locus YMR129W, stronger effect = lower value 1.02 | S. cerevisiae deletion strains, locus YMR205C, strain PFK2, stronger effect = lower value 0.943 | S. cerevisiae deletion strains, locus YMR223W, strain ubp8, stronger effect = lower value 0.942 | S. cerevisiae deletion strains, locus YMR231W, strain pep5, stronger effect = lower value 1.03 | S. cerevisiae deletion strains, locus YNL067W, strain RPL9B, stronger effect = lower value 0.933 | S. cerevisiae deletion strains, locus YNL153C, strain GIM3, stronger effect = lower value 0.918 | S. cerevisiae deletion strains, locus YNL183C, strain NPR1, stronger effect = lower value 0.921 | S. cerevisiae deletion strains, locus YNL209W, strain ssb2, stronger effect = lower value 0.981 | S. cerevisiae deletion strains, locus YNL233W, strain BNI4, stronger effect = lower value 0.896 | S. cerevisiae deletion strains, locus YNL248C, strain rpa49, stronger effect = lower value 1.02 | S. cerevisiae deletion strains, locus YNL250W, strain rad50, stronger effect = lower value 1 | S. cerevisiae deletion strains, locus YNL271C, strain bni1, stronger effect = lower value 1 | S. cerevisiae deletion strains, locus YNL298W, strain CLA4, stronger effect = lower value 0.914 | S. cerevisiae deletion strains, locus YNL307C, strain MCK1, stronger effect = lower value 0.995 | S. cerevisiae deletion strains, locus YNL322C, strain KRE1 (second series), stronger effect = lower value 1.03 | S. cerevisiae deletion strains, locus YNL322C, strain KRE1, stronger effect = lower value 0.992 | S. cerevisiae deletion strains, locus YNR049C, strain mso1, stronger effect = lower value 1.01 | S. cerevisiae deletion strains, locus YNR052C, strain pop2, stronger effect = lower value 0.99 | S. cerevisiae deletion strains, locus YOL006C, strain TOP1, stronger effect = lower value 0.73 | S. cerevisiae deletion strains, locus YOL012C, strain htz1 1.4 | S. cerevisiae deletion strains, locus YOL147C, strain pex11, stronger effect = lower value 1.02 | S. cerevisiae deletion strains, locus YOR001W, strain rrp6, stronger effect = lower value 0.997 | S. cerevisiae deletion strains, locus YOR061W, strain CKA2, stronger effect = lower value 0.976 | S. cerevisiae deletion strains, locus YOR069W, strain VPS5, stronger effect = lower value 1 | S. cerevisiae deletion strains, locus YOR070C, strain gyp1, stronger effect = lower value 0.945 | S. cerevisiae deletion strains, locus YOR080W, strain dia2, stronger effect = lower value 1.02 | S. cerevisiae deletion strains, locus YOR083W, strain WHI5, stronger effect = lower value 0.948 | S. cerevisiae deletion strains, locus YOR106W, strain vam3, stronger effect = lower value 0.951 | S. cerevisiae deletion strains, locus YOR136W, strain idh2, stronger effect = lower value 1.01 | S. cerevisiae deletion strains, locus YOR144C, strain elg1, stronger effect = lower value 1.01 | S. cerevisiae deletion strains, locus YOR231W, strain MKK1, stronger effect = lower value 0.976 | S. cerevisiae deletion strains, locus YOR265W, strain rbl2, stronger effect = lower value 0.999 | S. cerevisiae deletion strains, locus YOR290C, strain snf2, stronger effect = lower value 0.961 | S. cerevisiae deletion strains, locus YOR316C, strain cot1, stronger effect = lower value 1 | S. cerevisiae deletion strains, locus YPL051W, strain arl3, stronger effect = lower value 0.919 | S. cerevisiae deletion strains, locus YPL055C, strain LGE1, stronger effect = lower value 0.811 | S. cerevisiae deletion strains, locus YPL078C, strain atp4, stronger effect = lower value 0.953 | S. cerevisiae deletion strains, locus YPL106C, strain sse1, stronger effect = lower value 1.12 | S. cerevisiae deletion strains, locus YPL240C, strain hsp82, stronger effect = lower value 1.01 | S. cerevisiae deletion strains, locus YPL256C, strain CLN2, stronger effect = lower value 0.977 | S. cerevisiae deletion strains, locus YPR119W, strain clb2, stronger effect = lower value 1 | S. cerevisiae deletion strains, locus YPR141C, strain kar3, stronger effect = lower value 1.03 | S. cerevisiae deletion strains, locus YPR163C, strain tif3, stronger effect = lower value 1.02 | S. cerevisiae deletion strains, locus YPR167C, strain met16, stronger effect = lower value 1 | S. cerevisiae deletion strains, strain wtn01, stronger effect = lower value 0.971 | S. cerevisiae strains, strain wild type, stronger effect = lower value 0.948
active: S. cerevisiae deletion strains, locus YLR039C, strain RIC1, stronger effect = lower value 0.481 | S. cerevisiae deletion strains, locus YLR262C, strain YPT6 (second series), stronger effect = lower value 0.485 | S. cerevisiae deletion strains, locus YLR262C, strain YPT6, stronger effect = lower value 0.439 | S. cerevisiae deletion strains, locus YLR320W, strain mms22, stronger effect = lower value 0.84 | S. cerevisiae deletion strains, locus YMR307W, strain GAS1, stronger effect = lower value 0.569 | S. cerevisiae deletion strains, locus YNL071W, strain lat1, stronger effect = lower value 0.913 | S. cerevisiae deletion strains, locus YOR184W, strain ser1, stronger effect = lower value 0.812 | S. cerevisiae deletion strains, locus YOR270C, strain vph1, stronger effect = lower value 0.728
